# Measurements: PubChem BioAssay AID1259240 (Keith Lab, Institute of Cancer Science, University of …, 2017)
# A number with no mark means an inactive call. Active and inactive are the calls of the source. Cut-off read from the data, not from the text of the source: active = fold change mostly below about -2 (no sharp cut-off); inactive = mostly above about -1.8.
# Assay: modulation of TERT promoter-driven luciferase – cell-based, luciferase reporter, human, primary screen (AID 1259240)
# Conditions: A2780 TERT promoter luciferase reporter, 16 h; at 20 µM, fold versus average of vehicle-only wells
Compound,fold change,outcome
O=C1c2cccnc2C(=O)N1CNc1ccccn1,-1.26,
O=C1CC(c2cc(Br)cs2)c2cc3c(cc2N1)OCO3 (configuration not stated),1.13,
COc1ccccc1-c1c(C)nn2c(N3CCOCC3)cc(C)nc12,1.18,
CCOC(=O)C1CCCN(c2c(N3CCOCC3)c(=O)c2=O)C1 (configuration not stated),-1.15,
O=C(Cn1c(=O)c2ccccc2n(CC(=O)Nc2ccc(F)cc2F)c1=O)NCc1ccco1,-2.2 (active),
Cn1c(SCc2nc(-c3ccccc3)no2)nnc1-c1ccco1,-2.04 (active),
NC(=O)c1c(NC(=O)c2cc(-c3ccc(O)cc3)on2)sc2c1CCCC2,,inactive
COc1ccc2c(NCC3=CC=CC3)cc(C)nc2c1,-1.73,
Cc1cc2[nH]c(=O)c(CCO)c(C)n2n1,,inactive
O=C(CCCCn1c(=O)[nH]c2ccsc2c1=O)NCCc1c[nH]c2ccccc12,-2.16 (active),
CCOC(=O)N1CCC(Nc2c(N3CCCC3)c(=O)c2=O)CC1,-1.12,
COc1ccc(NC(=O)Nc2c(C)n(C)n(-c3ccccc3)c2=O)cc1,-1.33,
C=CCN1CN=C(NS(=O)(=O)c2ccc(C)cc2)NC1,-1.75,
O=c1/c(=C/c2cn(-c3ccccc3)nc2-c2ccccc2)sc2nc(-c3ccco3)nn12,1.18,
O=c1[nH]c(-c2ccc3nsnc3c2)nc2ccccc12,,inactive
CC(C)CC(NS(=O)(=O)c1ccc2c(c1)oc(=O)n2C)C(=O)N1CCn2c1nc1ccccc12 (configuration not stated),-1.61,
CC(C)Cc1c(O)nc(SCCN2CCOCC2)[nH]c1=O,-1.64,
